# High-throughput results deposited in PubChem BioAssay by National Center for Advancing Translational Sciences (NCATS).
# Rows were chosen to be rich in hits. Some 2.6% of all compounds tested hit in one or more screens of this group.
# AmpC det inh = blocks E. coli AmpC beta-lactamase in presence of detergent; Potency, µM (doses to about 28.7 µM), for inactives: at the highest dose activity change, negative = inhibition; actives 0.09% (n = 71,000); P00811; purified AmpC, nitrocefin hydrolysis with detergent; active = well fitted curve in the direction sought with a large enough effect; inconclusive = small, poorly fitted or top-dose-only effect; note: % is set by controls: 0 for no effect and ±100 for the full control effect
# Target sequence (P00811 whole entry, looked up): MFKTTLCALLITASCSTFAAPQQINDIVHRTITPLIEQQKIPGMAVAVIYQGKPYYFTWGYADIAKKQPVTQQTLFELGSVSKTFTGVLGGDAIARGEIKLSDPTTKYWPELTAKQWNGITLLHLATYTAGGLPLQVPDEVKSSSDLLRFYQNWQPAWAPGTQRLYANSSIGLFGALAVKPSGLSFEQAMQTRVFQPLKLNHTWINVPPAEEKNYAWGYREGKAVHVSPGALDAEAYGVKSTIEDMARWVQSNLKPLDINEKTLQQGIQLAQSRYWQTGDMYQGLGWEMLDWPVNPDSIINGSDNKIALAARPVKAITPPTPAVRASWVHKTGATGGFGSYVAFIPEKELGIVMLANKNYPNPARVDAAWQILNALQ
#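 E. coli AmpC (5.3 nM) in 20 mM phosphate pH 7.0 with 0.01% Triton X-100, preincubated 15 min RT with compound; nitrocefin (2 uL of 800 uM stock) hydrolysis followed by 480 nm absorbance every 20 s over 4 min.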
# SmPrx2 inh = blocks S. mansoni peroxiredoxin 2 enzymatic activity; S. mansoni Prx2 activity coupled to TGR/GSH (TGR is thioredoxin glutathione reductase), NADPH fluorescence loss, qHTS; Potency, µM; actives 0.07% (n = 65,000)
#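 Prx2 activity was followed as the loss of NADPH fluorescence (ex 365/em 450 nm), read every 30 sec for 8 min after H2O2 start. The enzyme mix (50 nM Prx2, 25 nM TGR, GSH, NADPH; pH 7.4 phosphate buffer) was incubated with compound for 15 min at room temperature first.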
# Anthrax LT inh = inhibitors of anthrax lethal toxin internalization | actives 0.67% (n = 70,000) | Cells, anthrax lethal toxin internalization, FRET ratio (460/530) | Potency, µM (doses to about 40 µM), without a hit: at the top dose activity change, negative = inhibition, actives largely listed as inhibitors; note: % is set by controls: 0 for no effect and ±100 for the full control effect; nearly all actives have a fitted effect of over 50% in size
# AmpC inh no det = inhibitors of E. coli AmpC beta-lactamase without detergent; P00811; AmpC nitrocefin hydrolysis, absorbance 480 nm, no detergent; Potency, µM (doses to about 28.7 µM), inactives show top-dose activity change, negative = inhibition; actives 1.8% (n = 71,000); AID 585; note: % of control where 0% means no effect
#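 AmpC, 20 mM phosphate pH 7.0; 15 min cpd preinc, RT; start with nitrocefin (800 uM stock); A480 kinetic read, 20 s intervals, 4 min. No-enzyme wells = negative control.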
# * marks the source's active call; other numbers are inactive results; ? = inconclusive; . = no result shown; ! = not active in a repeat; [ ] = dose if it differs, or a comment. Unless noted, calls come from the whole dose curve. Potency is the fitted concentration of half-maximal effect.
SMILES,AmpC det inh,SmPrx2 inh,Anthrax LT inh,AmpC inh no det
O=C(CSc1nnc(CNc2ccccc2)o1)N1CCc2ccccc21,0%,>57,1%,16µM*[single pt active]
O=C(Cn1ncc2c(=O)oc3ccccc3c21)N(Cc1ccco1)C1CCCCC1,10%,>57,-15%,3.2µM*[single pt active]
CCn1c2ccccc2c2nnc(SCN3C(=O)c4ccccc4C3=O)nc21,-3%,.,-16%,-2%
CN(Cc1ccco1)c1ncnc2ccc(-c3ccccc3C#N)cc12,8%,>57,?,72%
CCOC(=O)c1ccc(OCc2nc(-c3cccs3)no2)cc1,-1%,>57,-36%,-3%
Cc1ccc(NC(=O)CC2Oc3ccc(C)cc3NC2=O)cc1 (configuration not stated),10%,>57,-6%,-15%
O[C@@H](c1cc([C@@]23C[C@H]4CC[C@@H]2C[C@H](C4)C3)nc2c(Cl)cc(Cl)cc12)[C@@H]1CCCCN1,-3%[5.75 µM],>57,-11%[8 µM],12%[5.75 µM]
COc1ccccc1CN1CCC2(CC1)CCN(C(=O)c1cc(C(F)(F)F)cc(C(F)(F)F)c1)CC2,-4%,>57,?,106%
COc1ccc(CCNC(=O)CSc2ncnc3c2oc2ccccc23)cc1OC,11%,>57,-15%,58%
O=C(C1CCC(CNc2c(N3CCCCC3)c(=O)c2=O)CC1)N1CCCCC1 (configuration not stated),11%,>57,-6%,4µM*[single pt active]
CCOc1ccc(C2C(C#N)=C(N)SC(N)=C2C#N)cc1OCC,-1%,>57,1%,5%
Cc1ccc2nc(NC(=O)C3CCCN(S(=O)(=O)c4cnc[nH]4)C3)sc2c1 (configuration not stated),3%,>57,?,2%
O=C(c1ccc(COc2ccc(Cl)cc2)o1)N1CCN(Cc2ccc3c(c2)OCO3)CC1,-6%,.,-22%,91%
CC[C@@H]1[C@H]2CCCCN3[C@@H]2[C@@H](C[C@H]3[C@@H]2C[C@H](C)C(=O)O2)[C@@H]2[C@H]1OC(=O)[C@H]2C,-4%,>57,?,58%
CCC1(CCSC(=N)N)C(=O)NC(=O)NC1=O,-3%[5.75 µM],>57,0%[8 µM],0%[5.75 µM]
CCCN1CCC[C@H](c2cccc(C#N)c2)C1,-4%,>57,-6%,-10%
CSc1ccc2c(c1)c(CCN)c(C)n2Cc1ccccc1Cl,-3%[5.75 µM],>57,?,15%[5.75 µM]
O=C(O)[C@H]1CCCC[C@@H]1c1c2ccc(=O)c(O)c-2oc2c(O)c(O)ccc12,-14%[5.75 µM],>57,?,?
N[C@@H](Cc1ccc(O)c(O)c1)C(=O)O,1%[12.8 µM],>57,-10%[3.58 µM],-11%[12.8 µM]
O=C(c1cnn2ccccc12)N1CCCc2ccccc21,9%,>57,11%,4µM*[single pt active]
COC(=O)C(C)Sc1nnc(Cc2cc(=O)[nH]c(=O)[nH]2)n1-c1ccc(OC)cc1 (configuration not stated),13%,>57,-12%,4µM*[single pt active]
S=C(S)O[C@@H]1C[C@@H]2C[C@H]1[C@@H]1CCC[C@H]21,16µM*!,>57,?,16µM*!
O=C(C1CCCN1S(=O)(=O)c1cccc2cccnc12)N1CCc2ccccc2C1 (configuration not stated),8%,>57,-9%,4µM*[single pt active]
Cc1ccc2c(c1)NC(=O)C(CC(=O)NCc1cccnc1)O2 (configuration not stated),10%,>57,-25%,4µM*[single pt active]
NC(=O)c1c(NC(=O)CSc2nnc(-c3ccccc3)n2CC2CCCO2)sc2c1CCC2 (configuration not stated),4%,>57,-16%,77%
SMILES,AmpC det inh,SmPrx2 inh,Anthrax LT inh,AmpC inh no det
COCCNC(=O)CSc1nc2cc(OC)c(OC)cc2c(=O)n1Cc1ccco1,-1%,>57,6%,40%
CCC/C=C(\CCC)C(NS(=O)(=O)c1ccccc1)c1ccc(C(F)(F)F)cc1 (configuration not stated),2%,>57,?,13µM*[single pt active]
Cc1ccc(S(=O)(=O)N2CCN(C(=O)CSc3nc4ccccc4c(=O)[nH]3)CC2)cc1,-4%,>57,-5%,0%
COc1ccccc1-c1cc(N)n(S(=O)(=O)c2ccc(F)c(C)c2)n1,8%,>57,?,20µM*[single pt active]
O=C(CSc1nnnn1-c1ccccc1)Nc1nsc(-c2ccc(Cl)cc2)n1,0%,>57,-14%,10µM*[single pt active]
C=C(C)c1ccccc1 (tested in a mixture with another compound),-4%[5.75 µM],>57,-2%[8 µM],-4%[5.75 µM]
CCCN1C(=O)c2cc(C(=O)NCc3ccc(OC)cc3)ccc2C1O (configuration not stated),12%,>57,0%,3.2µM*[single pt active]
NC([N-]/N=C/c1ccccn1)=[S]=[Fe].O=S(=O)(O)O,-2%[5.75 µM],>57,?,-2%[5.75 µM]
CN1CSC2=C(C#N)C(c3cccc(OCc4ccccc4)c3)CC(=O)N2C1 (configuration not stated),13%,>57,?,4µM*[single pt active]
NC(=NCCC[C@@H](N)C(=O)O)N[N+](=O)[O-],-4%,>57,2%,7%
CC(C)c1nccn1Cc1ccc(Cl)cc1Cl,-4%[5.75 µM],>57,?,9%[5.75 µM]
COc1ccc(S(=O)(=O)N(CCCN2CCCC2=O)Cc2cc3c(C)cc(C)cc3[nH]c2=O)cc1,1%,20*,4%,178%
COc1cccc(-c2nc(NCc3cccnc3)c3ccccc3n2)c1,13µM*,>57,-20%,?
COc1ccc(C(=O)Oc2ccc3c(c2)OCO3)cc1OC,9%,.,7.9µM*,33%
COc1ccc(S(=O)(=O)Cc2ccc(C(=O)N3CCc4ccccc4C3)o2)cc1,6%,>57,-14%,3.2µM*[single pt active]
COc1ccc2ccccc2c1C1CC(=O)N2CN(Cc3ccco3)CSC2=C1C#N (configuration not stated),0%,>57,?,4µM*[single pt active]
CCOC(=O)Cn1c(=O)oc2cc(S(=O)(=O)NCc3ccccn3)ccc21,12%,>57,9%,17%
O=C(c1ccc(CS(=O)(=O)c2ccc(Br)cc2)o1)N1CCN(C2CCCCC2)CC1,6%,>57,-3%,-2%
O=C1C=CC2=C3c4cc(O)c(O)cc4C[C@@]3(O)COC2=C1O,-14%,>57,25µM*,16µM*
CCOC(=O)CCc1c(C)n(CC)c2ncnn2c1=O,12%,>57,-3%,4µM*[single pt active]
Cc1c(Cl)cccc1NC(=O)CN1C(=O)CSc2ncccc21,11%,>57,?,3.2µM*[single pt active]
O=C1OC(NC(=O)c2ccccc2)C(n2cc(CO)nn2)=C1Cl (configuration not stated),-4%,>57,13µM*,-8%
COc1cc2c(=O)n(-c3ccc(C)cc3)c(=O)n(CC(=O)c3ccc4c(c3)OCO4)c2cc1OC,-4%,>57,5%,119%
COC(=O)C1=C(C)Nc2ccc(C)cc2S1,12%,>57,-17%,4µM*[single pt active]
CCN(CC)C(=O)C1CCCc2c1[nH]c1ccc(Cl)cc21 (configuration not stated),15%,.,-17%,4µM*[single pt active]
COC(=O)CSCc1nc2ccccc2[nH]c1=O,22%,>57,6%,4µM*[single pt active]
